Screens (PubChem)
The list is not random: actives were taken first. Their share in the collection is about 8.1%.
ELG1 DNA repair: blocks ELG1-dependent DNA repair in HEK293T cells. HEK293T ELG1-luciferase reporter, luminescence, 16 h; DNA damage induced by 5-fluorouridine. Potency, µM (top dose mostly 46.1 µM), for inactives: top-dose activity change, negative = inhibition, most hits filed as inhibitors. hit rate 2.3% among 330,000; further: on the % scale 0 is the no-effect control and ±100 the full control effect; nearly all actives have a fitted effect of over 55% in size
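In this reporter screen, reduction of luminescence relative to DMSO vehicle indicated activity. Compounds and 5-fluorouridine were added together to 2,000 cells per well, incubated for 16 hr at 37 °C, then developed with ONE-Glo.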
MCF10A rereplic: inducers of DNA re-replication in MCF 10A breast cells | MCF 10A DNA re-replication, Hoechst nuclear intensity, 48 h | Potency, µM (highest dose often 46.1 µM), inactives show top-dose activity, positive = re-replication, usual class: activators | hit rate 2.9% among 350,000 | AID 624296; further: % of control where 0% means no effect; nearly all actives have a fitted effect of over 50% in size
SW480 rerep: inducers of DNA re-replication in SW480 colon cancer cells | SW480 DNA re-replication, Hoechst DNA content imaging, 48 h | Potency, µM (highest dose often 46.1 µM), for inactives: at the top dose re-replication activation, most hits filed as activators | hit rate 1.8% among 340,000 | AID 624297; further: % of control where 0% means no effect; nearly all actives have a fitted effect of over 55% in size
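SW480 cells exposed to compounds for 48 hr at 37 C, 5% CO2, then Hoechst-stained 40 min. Nuclear DNA content imaged by fluorescence scanning (405 nm excitation, 500-530 nm emission); re-replication scored as increased high-intensity nuclei.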
KB-3-1 cytotox: KB-3-1 parental cell cytotoxicity | KB-3-1 viability, CellTiter-Glo ATP luminescence, 72 h | Potency, µM (highest dose often 46.1 µM), most hits filed as cytotoxic | hit rate 1.4% among 400,000 | AID 1347075; further: on the % scale 0 is the no-effect control and ±100 the full control effect; nearly all actives have a fitted effect of over 60% in size
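Cytotoxicity measured as CellTiter-Glo luminescence after 72 h at 37 C. Compound titrations were pinned onto drug-naive KB-3-1 parental adenocarcinoma cells grown in DMEM with 10% FBS, and normalized data fitted to concentration-response curves.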
KB-V1 MDR tox: KB-V1 MDR subline cytotoxicity | KB-V1 MDR cells viability, CellTiter-Glo, 72 h | Potency, µM (series often up to 46.1 µM), actives largely listed as cytotoxic | hit rate 3.4% among 400,000; further: on the % scale 0 is the no-effect control and ±100 the full control effect; nearly all actives have a fitted effect of over 60% in size
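Potencies derive from concentration-effect curves fitted to normalized luminescence (CellTiter-Glo) of KB-V1 cells treated for 72 h at 37 degrees C in phenol-red-free DMEM containing 10% FBS.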
* hit, by the source's call; [ ] = dose if it differs, or a comment. The call rests on the fitted dose curve; in most records, active means well fitted curve in the direction sought with a large enough effect; inconclusive means small, poorly fitted or top-dose-only effect, or another doubt; inactive means no such curve, though single readings can be large; an effect the other way counts as inactive or inconclusive. Potency means the concentration at half of the fitted maximal effect.

How did O=C(c1ccc(F)cc1)N1CCN(Cc2ccccc2Br)CC1 do in these assays?
ELG1 DNA repair: 9%; MCF10A rereplic: 20%; SW480 rerep: -1%; KB-3-1 cytotox: inactive; KB-V1 MDR tox: inactive

What do the screens show for `O=C(COC(=O)c1ccc(S(=O)(=O)Nc2ccccc2)cc1)NC1CCCC1`?
ELG1 DNA repair: 5%; MCF10A rereplic: 26%; SW480 rerep: -4%; KB-3-1 cytotox: inactive; KB-V1 MDR tox: inactive

What do the screens show for `O=C(Nc1cccnc1)c1cccc(S(=O)(=O)N2CCc3ccccc32)c1`?
ELG1 DNA repair: inconclusive; MCF10A rereplic: 1%; SW480 rerep: -1%; KB-3-1 cytotox: inconclusive; KB-V1 MDR tox: 10µM*

How did COC(=O)c1ccc2c(c1)C(NC(C)=O)CCc1cc(OC)c(OC)c(OC)c1-2 (stereo not drawn) do in these assays?
MCF10A rereplic: 0.12µM*; SW480 rerep: 0.092µM*; KB-3-1 cytotox: 0.15µM*; KB-V1 MDR tox: 0.82µM*

What do the screens show for `Cc1nn(-c2ccccc2)nc1C(=O)Nc1nnc(C(F)(F)F)s1`?
ELG1 DNA repair: 15µM*; MCF10A rereplic: inconclusive; SW480 rerep: -19%; KB-3-1 cytotox: inconclusive; KB-V1 MDR tox: inconclusive

How did CC(=O)Nc1cc(OC(C)=O)c2nonc2c1OC(C)=O do in these assays?
ELG1 DNA repair: inconclusive; MCF10A rereplic: inconclusive; SW480 rerep: 2.9µM*; KB-3-1 cytotox: inconclusive; KB-V1 MDR tox: inactive

What do the screens show for `Cc1nn(CC(=O)O)c(C)c1C`?
ELG1 DNA repair: -3%; MCF10A rereplic: -190%[0.0737 µM]; SW480 rerep: -16%; KB-3-1 cytotox: inactive; KB-V1 MDR tox: inactive

How did C=CCn1c(SCc2ccccc2C#N)nnc1-c1cc(Br)ccc1O do in these assays?
ELG1 DNA repair: inconclusive; MCF10A rereplic: inconclusive; SW480 rerep: 11%; KB-3-1 cytotox: inconclusive; KB-V1 MDR tox: 3.7µM*

How did CCCC(C)C(=O)N(Cc1ccccc1)c1ccccn1 (stereo not drawn) do in these assays?
ELG1 DNA repair: -20%; MCF10A rereplic: 12%; SW480 rerep: -2%; KB-3-1 cytotox: inactive; KB-V1 MDR tox: inconclusive

What do the screens show for `CSc1cccc(NC(=O)C2CCCN(S(=O)(=O)c3ccc(F)cc3)C2)c1` (stereo not drawn)?
ELG1 DNA repair: 21µM*; MCF10A rereplic: 16%; SW480 rerep: 2%; KB-3-1 cytotox: inactive; KB-V1 MDR tox: inconclusive

Results for O=C(CSC1=NNC(c2ccccn2)S1)Nc1ccccc1 (stereo not drawn) ?
ELG1 DNA repair: 2%; MCF10A rereplic: inconclusive; SW480 rerep: 16µM*; KB-3-1 cytotox: inactive; KB-V1 MDR tox: inactive

What do the screens show for `NC(CC(=O)NC(c1ccccc1)(c1ccccc1)c1ccccc1)C(=O)O` (stereo not drawn)?
ELG1 DNA repair: inconclusive; MCF10A rereplic: 0%; SW480 rerep: -10%; KB-3-1 cytotox: inactive; KB-V1 MDR tox: inactive

How did CC(C)(C)[C@H]1C=C(C(=O)N2CCOCC2)O[C@@H](OCc2ccc(CO)cc2)C1 do in these assays?
ELG1 DNA repair: -7%; MCF10A rereplic: 2%; SW480 rerep: -34%; KB-3-1 cytotox: inactive; KB-V1 MDR tox: inactive

How did Cc1ccc(S(=O)(=O)Cc2cc(F)c([N+](=O)[O-])cc2[N+](=O)[O-])cc1 do in these assays?
ELG1 DNA repair: 16µM*; MCF10A rereplic: inconclusive; SW480 rerep: inconclusive; KB-3-1 cytotox: inconclusive; KB-V1 MDR tox: inconclusive

How did O=C(/C=C/c1cn(CC(O)CN2CCCCC2)c2ccccc12)c1cccs1 (stereo not drawn) do in these assays?
ELG1 DNA repair: 2%; MCF10A rereplic: 23µM*; SW480 rerep: 21µM*; KB-3-1 cytotox: inconclusive; KB-V1 MDR tox: 23µM*

How did CCOc1ccc(N(CC(=O)N2CCN(c3ccc(F)cc3)CC2)S(=O)(=O)c2c(C)noc2C)cc1 do in these assays?
ELG1 DNA repair: 3%; MCF10A rereplic: -1%; SW480 rerep: 23µM*; KB-3-1 cytotox: inactive; KB-V1 MDR tox: inactive

How did COc1ccc(CCNC(=O)c2ccc([N+](=O)[O-])cc2Cl)cc1OC do in these assays?
MCF10A rereplic: 1%; SW480 rerep: -4%; KB-3-1 cytotox: inactive; KB-V1 MDR tox: inactive

How did COc1ccc(/C=C/C(=O)OCC(=O)Nc2nnc(-c3ccccc3)o2)c(OC)c1 do in these assays?
KB-3-1 cytotox: inactive; KB-V1 MDR tox: inactive
